RE007 growth inh: less growth of the S. pombe RE007 Vpr strain. S. pombe RE007 Vpr strain, BacTiter-Glo ATP luminescence, 24 h. Potency, µM (highest dose often 92.2 µM), most hits filed as inhibitors. 360,000 tested, 0.21% active. AID 651644; active = well fitted falling curve with a large enough effect; inconclusive = small, poorly fitted or top-dose-only effect; inactive = no such curve, though single readings can be large or run the other way; also: nearly all actives have a fitted effect of over 50% in size
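Fission yeast strain RE007, carrying one chromosomally integrated HIV-1 vpr copy, was seeded at OD 0.01 in PMG+AL medium with 23 nL pinned compound. After 24 h at 30 °C and 99% humidity, viability was read by BacTiter-Glo luminescence.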
LmPK inh: blocks Leishmania mexicana pyruvate kinase activity | Q27686 | purified LmPK, Kinase-Glo ATP luminescence, 1 h | Potency, µM (titrated, usually from 57.5 µM), hits mostly inhibitors | 290,000 tested, 0.37% active | AID 1721
Target sequence (Q27686 whole entry, looked up): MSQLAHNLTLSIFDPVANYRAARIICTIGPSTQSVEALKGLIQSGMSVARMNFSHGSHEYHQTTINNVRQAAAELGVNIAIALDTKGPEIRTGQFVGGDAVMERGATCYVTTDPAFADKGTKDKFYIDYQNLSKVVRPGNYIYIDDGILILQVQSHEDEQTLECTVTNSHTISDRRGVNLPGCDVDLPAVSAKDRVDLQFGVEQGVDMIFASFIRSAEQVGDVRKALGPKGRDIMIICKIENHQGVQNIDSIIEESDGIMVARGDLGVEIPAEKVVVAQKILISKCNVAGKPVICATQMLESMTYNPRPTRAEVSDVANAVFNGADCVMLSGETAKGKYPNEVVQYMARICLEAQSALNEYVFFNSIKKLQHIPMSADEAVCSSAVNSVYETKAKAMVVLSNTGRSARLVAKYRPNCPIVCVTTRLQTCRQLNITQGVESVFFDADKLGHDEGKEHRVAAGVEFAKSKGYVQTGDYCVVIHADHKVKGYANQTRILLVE
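qHTS format; LmPK 0.1 nM; substrates PEP 0.5 mM and ADP 0.1 mM. One-hour room-temperature incubation, then coupled luciferase luminescence; 0.5 nM enzyme wells mark activation.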
AMA1-RON2 inh: inhibitors of Plasmodium falciparum AMA1-RON2 interaction; 360,000 tested, 0.2% active; AlphaScreen AMA1-biotinylated RON2 peptide binding; Potency, µM (titrated, usually from 58.2 µM), actives largely listed as inhibitors; also: nearly all actives have a fitted effect of over 45% in size
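AMA1 (3D7) with his tag at 25 nM final met compounds first, then biotinylated RON2 peptide at 25 nM; detection used donor plus acceptor beads, 10 µg/mL apiece, read by AlphaScreen after 30 min at room temperature.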
TbPYK inhibitor: T. brucei pyruvate kinase inhibition; Q57TT1; TbPYK enzyme, Kinase-Glo Plus ATP luminescence, 45 min; Potency, µM (doses to about 76.8 µM), most hits filed as inhibitors; 410,000 tested, 0.12% active; AID 624173; also: nearly all actives have a fitted effect of over 50% in size
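Luminescent Kinase-Glo Plus end-point after 45 min room-temperature reaction of T. brucei pyruvate kinase started with 130 uM ADP (final). Buffer TEA 50 mM pH 7.2 with KCl, MgCl2, BSA, Tween-20; titration-based qHTS with fitted concentration-effect curves.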
Sm TGR inh: inhibitors of Schistosoma mansoni thioredoxin glutathione reductase; Q962Y6; purified TGR, DTNB reduction, TNB absorbance 405 nm; Potency, µM (doses to about 114 µM), usual class: inhibitors; 360,000 tested, 3% active; AID 485364; also: nearly all actives have a fitted effect of over 60% in size
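Kinetic colorimetric format: TGR-catalysed, NADPH-driven DTNB reduction monitored via TNB absorbance. Enzyme dispensed at 20 nM; compound exposure 15 min at room temperature before reaction start.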
A number is an active result; ! = not confirmed by another sample; [ ] = another dose, or the depositor's remark. Hits are enriched below; roughly 3.2% of the tested compounds scored in any of these assays. Unless noted, calls follow the shape of the dose curve; as a rule, active = well fitted curve in the direction sought with a large enough effect; inconclusive = small, poorly fitted or top-dose-only effect, or another doubt; inactive = no such curve, though single readings can be large; an effect the other way counts as inactive or inconclusive.

How did CC(=O)N(C)Cc1ccc(C(=O)CSc2nnc(C3CC3)n2C2CC2)cc1 do in these assays?
RE007 growth inh: inactive; AMA1-RON2 inh: inactive; TbPYK inhibitor: inactive; Sm TGR inh: inactive

How did COCCn1c(=O)[nH]c(=O)c2c1nc(-c1ccc(-c3ccc(Cl)cc3[N+](=O)[O-])o1)n2Cc1ccccc1 do in these assays?
RE007 growth inh: inactive; LmPK inh: inactive; AMA1-RON2 inh: inactive; TbPYK inhibitor: inactive; Sm TGR inh: 50µM

How did Cc1ccc(NC(=O)COC(=O)/C=C/c2cccs2)cc1 do in these assays?
RE007 growth inh: inactive; LmPK inh: inactive; AMA1-RON2 inh: inactive; TbPYK inhibitor: inactive; Sm TGR inh: inactive

What do the screens show for `COC(CSc1ncnc2c1oc1nc3c(cc12)COC(C)(C)C3)OC`?
RE007 growth inh: inactive; LmPK inh: inactive; AMA1-RON2 inh: inactive; TbPYK inhibitor: inactive; Sm TGR inh: 28.2µM

Results for S=c1[nH]nc(-c2cccc(Cl)c2)n1Cc1ccccc1 ?
RE007 growth inh: inactive; LmPK inh: inconclusive; AMA1-RON2 inh: inactive; TbPYK inhibitor: inconclusive; Sm TGR inh: inactive

What do the screens show for `Cc1ccc(CCNCc2c(C(=O)O)c(C)n(-c3ccccc3)c2C)cc1`?
RE007 growth inh: inactive; LmPK inh: inactive; AMA1-RON2 inh: inactive; TbPYK inhibitor: inactive; Sm TGR inh: inconclusive

How did Cc1cccc(C)c1NC(=O)c1nc(SC(C)C)ncc1Cl do in these assays?
TbPYK inhibitor: inactive; Sm TGR inh: inactive

What do the screens show for `Cc1cc(C)c(NC(=O)CSc2ncc(S(=O)(=O)c3ccc(C(C)(C)C)cc3)c(=O)[nH]2)c(C)c1`?
TbPYK inhibitor: inactive; Sm TGR inh: inactive

What do the screens show for `CC(C)c1cc(NC(=O)CCl)on1`?
RE007 growth inh: inactive; LmPK inh: inactive; AMA1-RON2 inh: inactive; TbPYK inhibitor: inactive; Sm TGR inh: 13µM

How did Cc1ccc(Cl)cc1NC(=O)Nc1cccc(OCc2cc(=O)n3ccccc3n2)c1 do in these assays?
TbPYK inhibitor: inactive; Sm TGR inh: inactive

Results for CN(C)CCCN1C(=O)C(=O)/C(=C(/O)c2ccccc2)C1c1ccccn1 (stereo not drawn) ?
LmPK inh: inactive; Sm TGR inh: inactive

What do the screens show for `O=C(O)c1ccc2c(c1)C(=O)/C(=C/c1ccccc1)C2=O`?
RE007 growth inh: inactive; LmPK inh: inactive; AMA1-RON2 inh: inactive; TbPYK inhibitor: 35µM; Sm TGR inh: inactive

Results for COc1cccc(C=C(C#N)C(=O)c2ccccc2)c1 ?
RE007 growth inh: inactive[18.4 µM]; AMA1-RON2 inh: inactive; TbPYK inhibitor: inactive

What do the screens show for `COc1ccc(-n2c(CCC(=O)O)ccc2-c2ccccc2)cc1`?
RE007 growth inh: inactive; LmPK inh: inactive; AMA1-RON2 inh: inactive; TbPYK inhibitor: inactive; Sm TGR inh: 39.8µM!

How did COc1ccc(NC(=O)c2sc3nc4c(cc3c2N)CN(Cc2ccccc2)CC4)cc1OC do in these assays?
TbPYK inhibitor: inactive; Sm TGR inh: inactive

How did CN1CCC(=C2c3ccccc3CC(=O)c3sccc32)CC1 do in these assays?
RE007 growth inh: inactive; LmPK inh: inactive; AMA1-RON2 inh: inactive; TbPYK inhibitor: inactive; Sm TGR inh: 50.1µM!

How did CCCC(=O)Nc1ccc2c(c1)nc1n2CCN(CCOC)C1 do in these assays?
RE007 growth inh: inactive; LmPK inh: inactive; AMA1-RON2 inh: inactive; TbPYK inhibitor: inactive; Sm TGR inh: 20µM

Results for CC(=O)N(C)Cc1ccc(C(=O)CCl)cc1 ?
RE007 growth inh: inactive; LmPK inh: inactive; AMA1-RON2 inh: inactive; TbPYK inhibitor: inactive; Sm TGR inh: 11µM

What do the screens show for `CCCC1=NN2C(=N)/C(=C\c3ccc(SCc4ccco4)o3)C(=O)N=C2S1`?
RE007 growth inh: inactive; LmPK inh: inactive; AMA1-RON2 inh: inactive; TbPYK inhibitor: inactive; Sm TGR inh: inconclusive

What do the screens show for `CN1CCN(c2ccc(CNC(=O)c3cccc4c(-c5ccc(F)c(F)c5)coc34)cc2)CC1`?
RE007 growth inh: inactive; AMA1-RON2 inh: 14µM; TbPYK inhibitor: inactive

Results for O=C1ON=C(c2ccccc2)/C1=C/c1ccco1 ?
RE007 growth inh: inactive; LmPK inh: inactive; AMA1-RON2 inh: inactive; TbPYK inhibitor: inactive; Sm TGR inh: 20µM

Results for Cc1ccc(-c2nc(CS(=O)CC(=O)NCCCc3ccccc3)c(C)o2)cc1 (stereo not drawn) ?
RE007 growth inh: inactive; LmPK inh: inactive; AMA1-RON2 inh: inactive; TbPYK inhibitor: inactive; Sm TGR inh: 35µM

How did O=C(NCCCO)Nc1ccc2nc(-c3ccco3)c(-c3ccco3)nc2c1 do in these assays?
LmPK inh: inactive; Sm TGR inh: 0.28µM

Results for CC(=O)N1N=C(c2cccc([N+](=O)[O-])c2)OC1c1ccc(Br)cc1 (stereo not drawn) ?
RE007 growth inh: inactive; LmPK inh: inactive; AMA1-RON2 inh: inactive; TbPYK inhibitor: inactive; Sm TGR inh: inactive

Results for O=C(CN1CCN(C2CCCCC2)CC1)c1c[nH]c2ccccc12 ?
RE007 growth inh: inactive; LmPK inh: inactive; AMA1-RON2 inh: inactive; TbPYK inhibitor: inactive; Sm TGR inh: inactive

What do the screens show for `CCc1ccc2oc(-c3cccc(N)c3)nc2c1`?
RE007 growth inh: 10µM; LmPK inh: inconclusive; AMA1-RON2 inh: inactive; TbPYK inhibitor: inactive; Sm TGR inh: inactive

What do the screens show for `COC(=O)/C(=C/c1ccco1)NC(=O)c1ccccc1`?
RE007 growth inh: inactive; LmPK inh: inactive; AMA1-RON2 inh: inactive; TbPYK inhibitor: inactive; Sm TGR inh: inactive

What do the screens show for `COc1ccc(C2Nc3ccccc3-c3nnc(SC)nc3O2)cc1C` (stereo not drawn)?
TbPYK inhibitor: inactive; Sm TGR inh: inactive

How did Oc1ccc(CN2CCN(Cc3ccccc3)CC2)c2cccnc12 do in these assays?
RE007 growth inh: inactive; LmPK inh: inactive; AMA1-RON2 inh: inactive; TbPYK inhibitor: inactive; Sm TGR inh: inactive

What do the screens show for `Cc1ccc(S(=O)(=O)/N=C2/NC(=O)/C(=C/c3ccc(Br)o3)S2)cc1`?
RE007 growth inh: inactive; LmPK inh: inactive; AMA1-RON2 inh: inactive; TbPYK inhibitor: inactive; Sm TGR inh: 22.4µM

Results for CN(CC1CCOCC1)C(=O)CC1C(=O)NCCN1CC(c1ccccc1)c1ccccc1 (stereo not drawn) ?
RE007 growth inh: inactive; LmPK inh: inactive; AMA1-RON2 inh: inactive; TbPYK inhibitor: inactive; Sm TGR inh: inconclusive

How did COc1ccc(OC)c(CCNc2nc3cc(OC)c(OC)cc3c3nc(-c4cccnc4)nn23)c1 do in these assays?
TbPYK inhibitor: inactive; Sm TGR inh: inactive

What do the screens show for `O=C(COc1ccc(F)cc1)Nc1ccccc1C(=O)OCc1cc(=O)n2ccsc2n1`?
TbPYK inhibitor: inactive; Sm TGR inh: inactive

What do the screens show for `CNS(=O)(=O)c1cccc(C(=O)OCc2cc(C(C)=O)ccc2OC)c1`?
RE007 growth inh: inactive; LmPK inh: inactive; AMA1-RON2 inh: inactive; TbPYK inhibitor: inactive; Sm TGR inh: 2.8µM

Bioassay records deposited in PubChem BioAssay by National Center for Advancing Translational Sciences (NCATS).
